Compound activity: PubChem, National Center for Advancing Translational Sciences (NCATS)
Cruzain inh noDet = cruzain (T. cruzi) inhibition without detergent. P25779. purified cruzain, Z-FR-AMC fluorescence, no detergent. Potency, µM, inactives show max response, negative = inhibition, actives largely listed as inhibitors. actives 2.3% (n = 200,000);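 further: plate controls were enzyme without inhibitor for no effect and buffer without enzyme for full effect; nearly all actives have a fitted effect of over 40% in size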
Target sequence (P25779 123-467 limits assumed): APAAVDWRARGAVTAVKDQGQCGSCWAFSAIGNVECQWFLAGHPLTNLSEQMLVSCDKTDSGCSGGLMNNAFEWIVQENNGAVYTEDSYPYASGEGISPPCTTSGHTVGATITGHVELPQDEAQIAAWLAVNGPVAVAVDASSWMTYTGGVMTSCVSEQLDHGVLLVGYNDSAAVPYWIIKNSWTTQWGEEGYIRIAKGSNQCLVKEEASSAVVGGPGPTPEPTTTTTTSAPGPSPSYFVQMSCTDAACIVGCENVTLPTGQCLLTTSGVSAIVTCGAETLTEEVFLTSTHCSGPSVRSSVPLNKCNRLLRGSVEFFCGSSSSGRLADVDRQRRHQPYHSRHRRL
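Detergent-free condition (0.00005% Triton X-100) in acetate buffer pH 5.5 with DTT. 1.5 nM enzyme and compound were pre-mixed 15 min, then 2 uM Z-FR-AMC substrate added; reaction progress from fluorescence change between first and third reads (60 s).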
Cruzain inh Det = inhibitors of Trypanosoma cruzi cruzain with detergent; P25779; purified cruzain, Z-FR-AMC fluorescence, 0.01% Triton; Potency, µM, for the others: max response, negative = inhibition, most hits filed as inhibitors; actives 0.43% (n = 200,000); AID 1478;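 further: plate controls were neutral wells for no effect and buffer without enzyme for full effect; nearly all actives have a fitted effect of over 40% in size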
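Sodium acetate buffer (100 mM, pH 5.5) containing 5 mM DTT and 0.01% Triton X-100 hosted 1.5 nM cruzain and test compound for 15 min at room temperature. Cleavage of 2 uM Z-FR-AMC was then tracked by fluorescence.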
* = called active by the depositor; u = inconclusive. Only some compounds are listed: those with a hit (about 2.5% of all), similar ones and a draw of the others. The call rests on the fitted dose curve; in most records, active means well fitted curve in the direction sought with a large enough effect; inconclusive means small, poorly fitted or top-dose-only effect, or another doubt; inactive means no such curve, though single readings can be large; an effect the other way counts as inactive or inconclusive. Potency means the concentration at half of the fitted maximal effect.

SMILES	Cruzain inh noDet	Cruzain inh Det
CC(C)CC(C(=O)Nc1ccc2c(c1)OCCO2)N1C(=O)c2ccccc2C1=O (configuration not stated)	-7%	-8%
CCC1CN(C(=O)N2CCC(C(=O)NCc3ccc(OC)cc3OC)CC2)c2cc(C)ccc2O1 (configuration not stated)	u	-7%
Cc1ccc(-c2nc3ccccc3o2)cc1NC(=S)NC(=O)c1cc2ccccc2o1	6.3µM*	-1%
Cc1ccc(OCCCCn2c(CCNC(=O)C(C)(C)C)nc3ccccc32)cc1	u	-2%
COCCNc1ncnc2ccc(-c3ccccc3C(F)(F)F)cc12	-5%	-2%
Cc1nn(CC(=O)Nc2ccc(OC(F)(F)F)cc2)c(=O)c2c(C)n(-c3ccc(Cl)cc3)nc12	3%	4%
CNC(=O)c1ccc(Nc2nnc(-c3ccc(C)c(S(=O)(=O)N4CCOCC4)c3)c3ccccc23)cc1	u	-15%
N#C/C(=C\c1ccc(-c2ccc(F)cc2)o1)C(=O)Nc1nc(-c2cccs2)cs1	6.3µM*	5%
CC(=O)c1ccc(NS(=O)(=O)c2ccc3[nH]c4c(c3c2)CCCCCC4)cc1	u	-12%
CNS(=O)(=O)c1cn(CC(=O)N2CCN(c3cccc(Cl)c3)CC2)cc1S(=O)(=O)NC	25%	-4%
COc1cc2ccccc2cc1C(=O)Nc1ccc2oc(-c3ccc(Cl)cc3)nc2c1	-1%	0%
C[C@H]1[C@H](C)CC[C@]2(C(=O)O)CC[C@]3(C)C(=CCC4[C@@]5(C)CC[C@H](O)C(C)(C)[C@@H]5CC[C@]43C)[C@H]12 (some centres not stated)	-4%	0%
C/C(=N\NC(=O)c1ccc(Cl)c(Cl)c1)c1ccc(Br)s1	25µM*	2%
CN(C)S(=O)(=O)c1cc(NC(=O)[C@H](Cc2ccccc2)N2C(=O)c3ccccc3C2=O)ccc1Cl	20µM*	-4%
CCCSc1nc2c(cnn2-c2ccc(Cl)cc2)c(=O)[nH]1	10µM*	0%
CCOc1ccc(NC(=O)CSc2nnc(NC(=O)Nc3ccccc3)s2)cc1	14%	0%
CCOC(=O)c1sc(N2C(=O)c3oc4ccc(F)cc4c(=O)c3C2c2ccc(O)cc2)nc1C (configuration not stated)	2%	-1%
O=C(N/N=C/c1cn(-c2ccccc2)nc1-c1cc2ccccc2o1)c1ccncc1	24%	-11%
O=C(c1cccs1)[C@@H]1[C@@H]2C(=O)N(Cc3ccc4c(c3)OCO4)C(=O)[C@@H]2C2c3ccccc3C=CN21 (some centres not stated)	25µM*	-2%
COc1ccc(/C=N/Nc2ccc(C(F)(F)F)cc2[N+](=O)[O-])cc1	2%	-4%
CCCn1cc(S(=O)(=O)c2ccc(OCC)cc2)c(=O)c2cc(C)ccc21	-5%	-3%
COC(=O)c1ccc(Cl)c(-c2ccc(/C=N/NC(=O)Nc3ccccc3)o2)c1	u	-7%
CCOc1ccc(CCNC(c2nnc(-c3ccccc3)o2)c2ccccc2Cl)cc1OCC (configuration not stated)	-3%	1%
Cc1nc(S/C(=C/c2ccc(-c3ccc(Cl)cc3)o2)C(=O)O)n[nH]1	13µM*	-2%
CC(/C=N/N1CCN(c2ccc(C)cc2)CC1)=C\c1ccccc1	-29%	-1%
SMILES	Cruzain inh noDet	Cruzain inh Det
CCOC(=O)c1c(S(=O)(=O)N2CCCC(C(=O)Nc3cccc(Cl)c3)C2)c(C)n(C)c1C (configuration not stated)	-7%	3%
CC(C)(C)c1ccc(C(=O)NCC(c2ccco2)S(=O)(=O)c2ccccc2)cc1 (configuration not stated)	9%	-3%
Cc1cc(N=Cc2c(O)n(-c3cccc(Cl)c3)c(=O)c3ccccc23)no1	-4%	-4%
O=S(=O)(c1ccc(-c2nc3ccccc3s2)cc1)N1CCCC1	25µM*	3%
Cc1ccc2c(c1)c(=O)c(S(=O)(=O)c1ccc(F)cc1)cn2CC(=O)Nc1ccc2c(c1)OCO2	-29%	-6%
Cc1nnc(N2CCN(C(=O)NC(C)C)CC2)c2nn(-c3ccccc3)c(C)c12	-3%	-3%
O=[N+]([O-])c1cc([N+](=O)[O-])c2ccccc2c1	-4%	-5%
COC(=O)c1cc2sc(Cl)cc2n1CC(=O)Nc1cccc(SC)c1	25µM*	-16%
O=C(CC1C(=O)N(c2ccc(F)cc2)C(=O)N1Cc1cccnc1)Nc1ccc(F)cc1 (configuration not stated)	-4%	-3%
COc1ccc(C2c3c(n(C)c4ccccc34)C(=O)N2CC(=O)Nc2cccc(F)c2)cc1 (configuration not stated)	8%	-6%
COc1ccc(-n2c3c(cc(-c4nc(-c5ccc(Cl)cc5)cs4)c2=O)C(=O)CC(C)(C)C3)cc1	3%	-2%
Cc1ccc2nc3c(cc(C(=O)NCc4ccco4)c(=N)n3C(C)C)c(=O)n2c1	-5%	-2%
Cc1ccc(NC2CC(=O)N(c3ccc(N4CCCCC4)cc3)C2=O)cc1 (configuration not stated)	7.9µM*	-2%
Cc1cc(-c2csc(NC(=O)c3cccc(S(=O)(=O)N(C)C)c3)n2)c(C)n1-c1ccccc1	7.9µM*	-5%
CCCCCCc1cc2cc(S(=O)(=O)c3ccc(F)cc3)c(=O)oc2cc1O	25µM*	-7%
